# Source: PubChem
# RXFP1 ag: agonists of human relaxin receptor RXFP1. Potency, µM (highest dose often 57.5 µM), usual class: activators. actives 0.3% (n = 370,000). AID 2676. HEK293T-RXFP1 cAMP TR-FRET, 30 min; response scale: percent of porcine relaxin response, buffer zero. Q9HBX9; also: nearly all actives have a fitted effect of over 60% in size
#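 HEK293T cells stably expressing RXFP1 were pretreated with the PDE4 inhibitor Ro 20174, exposed to compounds for 30 min at 37C, lysed, and cAMP was read by TR-FRET. Data normalized to buffer (basal) and 29 nM porcine relaxin (100%).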
# Glioma ERSR ind: induces the endoplasmic reticulum stress response in human glioma cells. actives 0.02% (n = 420,000). U87-MG GRP78 promoter luciferase reporter, 16 h. Potency, µM, actives largely listed as activators; also: series mostly up to about 76 µM; nearly all actives have a fitted effect of over 35% in size
#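 Stably transfected U87-MG glioma cells carrying a GRP78-based luciferase sensor; 16 h compound incubation. Luminescence end-point read 10 min after Bright-Glo addition at room temperature.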
# PTHR1 agonist: agonists of human PTHR1 parathyroid hormone receptor; Q03431; HEK293 GP2 PTHR1 cells, GloSensor cAMP luminescence, 1 h; Potency, µM (top dose mostly 115 µM), actives largely listed as activators; actives 0.075% (n = 410,000); also: nearly all actives have a fitted effect of over 55% in size
# Target sequence (Q03431 whole entry, looked up): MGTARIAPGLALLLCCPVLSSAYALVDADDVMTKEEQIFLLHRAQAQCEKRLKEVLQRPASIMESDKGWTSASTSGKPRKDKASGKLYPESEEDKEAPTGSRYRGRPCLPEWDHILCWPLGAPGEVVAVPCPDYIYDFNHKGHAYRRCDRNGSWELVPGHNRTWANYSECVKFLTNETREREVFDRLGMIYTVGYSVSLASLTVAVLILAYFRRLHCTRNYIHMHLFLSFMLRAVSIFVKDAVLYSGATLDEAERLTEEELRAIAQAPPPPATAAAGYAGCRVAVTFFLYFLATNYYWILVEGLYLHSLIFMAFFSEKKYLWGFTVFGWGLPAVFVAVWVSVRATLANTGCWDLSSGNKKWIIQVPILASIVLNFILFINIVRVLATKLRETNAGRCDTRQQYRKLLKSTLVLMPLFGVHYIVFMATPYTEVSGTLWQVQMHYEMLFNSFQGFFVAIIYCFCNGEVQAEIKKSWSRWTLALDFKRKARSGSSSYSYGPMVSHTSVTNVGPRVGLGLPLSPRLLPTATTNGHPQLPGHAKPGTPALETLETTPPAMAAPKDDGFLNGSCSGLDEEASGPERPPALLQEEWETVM
#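 HEK-293-derived GP2 cells expressing PTHR1 and a GloSensor cAMP reporter, 3,000/well, plated overnight, given luciferin plus IBMX (each 0.5 mM as added) for 1 h at 37 °C, then compound for 1 h at 37 °C. Luminescence was read after 15 min at room temperature.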
# RXFP1 antagonist: antagonists of human relaxin receptor RXFP1; Q9HBX9; HEK293-RXFP1, relaxin-stimulated cAMP HTRF, 30 min; hits give low values; actives 0.59% (n = 350,000); AID 1259400; activity change, negative = inhibition, % at 57.5 µM;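 active = activity change of -60% or lower, but not beyond a set lower limit; inconclusive = change between -60% and -40%, or beyond the set limit; inactive = change above -40%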
# KCNH2 WT inh: KCNH2 (human, wildtype) channel inhibition; U2OS, BacMam KCNH2, thallium flux FluxOr; hits give low values; activity change, % at 1.84 µM; actives 0.37% (n = 340,000); AID 720551;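 active = maximum activity change below -70%; inconclusive = maximum activity change between -70% and -50%; inactive = maximum activity change above -50%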
#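 U2OS cells transduced with wild-type KCNH2 virus are loaded with FluxOr dye for 45 min, and thallium flux is measured in kinetic reads before and after stimulation buffer. Rate constants are normalized to DMSO controls.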
# KCNH2 3.1 inh: blocks the human KCNH2 3.1 channel isoform | activity change, % (tested at about 1.8 µM) | U2OS KCNH2 3.1, thallium flux FluxOr; hits give low values | actives 0.95% (n = 340,000) | AID 720553;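 active = maximum activity change below -70%; inconclusive = maximum activity change from -70% to -50%; inactive = maximum activity change above -50%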;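 also: thallium influx rate constant from kinetic fluorescence after stimulation buffer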
#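 Virally transduced U2OS (3.1 isoform, 4 h infection in dark at RT) → overnight 37 C → FluxOr + Red40 in HBSS/HEPES, 45 min → stimulation buffer, 2 min kinetic read → rate constant vs DMSO controls.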
# A number is an active result; – = inactive; ? = inconclusive; · = no result given. Shown are actives, neighbours in structure and some others; about 1.4% of the full set was active somewhere. Unless noted, calls follow the shape of the dose curve; as a rule, active = well fitted curve in the direction sought with a large enough effect; inconclusive = small, poorly fitted or top-dose-only effect, or another doubt; inactive = no such curve, though single readings can be large; an effect the other way counts as inactive or inconclusive.
SMILES,RXFP1 ag,Glioma ERSR ind,PTHR1 agonist,RXFP1 antagonist,KCNH2 WT inh,KCNH2 3.1 inh
CCOC(=O)C1(CCc2ccccc2)CCN(Cc2cccc3c2OCO3)CC1,–,–,–,?,-112,-97
O=[N+]([O-])c1cc(Cl)c(Cl)cc1Cl,–,–,–,·,–,–
Cc1ccc(N2C(=O)NC(=O)/C(=C\C=C\c3ccco3)C2=O)cc1C,–,–,–,-70,–,–
C=CCC1(CCCCC)C(=O)NC(=S)NC1=O,·,–,–,–,-82,–
CN1CC[C@@]2(CCCN(C(=O)c3csnn3)C2)C1,·,–,·,·,·,·
CCN1/C(=C/C=C/C2=[N+](CC)c3ccccc3C2(C)C)C(C)(C)c2ccccc21,·,–,–,?,-131,-77
CCOc1cc2c(cc1OCC)-n1cccc1C(c1ccc(OC(F)F)cc1)NC2 (stereo not given),–,–,–,–,–,-82
Cc1cccc(N2C(=O)NC(=O)/C(=C\c3cccn3-c3ccc(Cl)cc3)C2=O)c1,–,–,–,-71,–,–
c1ccc(CCn2nnnc2CN2CCC(n3nnc4ccccc43)CC2)cc1,–,–,–,–,–,–
Cc1cc(C)cc(N2C(=O)NC(=O)/C(=C/c3cccn3-c3ccc(Cl)cc3)C2=O)c1,–,–,–,–,–,·
COc1nc(NC(C)C)nc(NC(C)C)n1,–,–,–,–,–,–
O=C(O)c1cccc2nc3ccccc3nc12,–,–,–,·,–,–
CN(C)CCc1nn[nH]n1,–,–,–,–,–,–
C=CCCC1(CC)C(=O)NC(=S)NC1=O,·,–,–,–,–,–
Cc1ccc(N2C(=O)NC(=O)/C(=C\c3cc(C)n(-c4cc(C(=O)O)cc(C(=O)O)c4)c3C)C2=O)cc1,–,–,–,–,-97,–
Cc1cccc(N2C(=O)NC(=O)/C(=C\C=C\c3ccco3)C2=O)c1,–,–,–,-68,–,–
CN1C(=O)C(Cc2ccsc2)C(=O)N(C)C1=O,–,–,28µM,–,–,–
OC1(c2ccc(F)cc2)CC2CCC(C1)N2Cc1nnnn1C1CCCC1 (stereo not given),–,–,–,–,–,–
CCOP(=S)(OCC)SCSc1ccc(Cl)cc1,·,–,·,·,·,·
CN(C)CCSCc1nnc2n1-c1ccc(Cl)cc1C(c1ccccc1Cl)=NC2,·,–,–,–,–,-76
Cc1ccc(N2C(=O)NC(=O)/C(=C\c3cc(C)n(-c4ccc(C(=O)O)cc4)c3C)C2=O)cc1,–,–,–,–,–,?
CCOC(=O)C1(CCc2ccccc2)CCN(Cc2cccc3cnccc23)CC1,–,–,–,-83,–,?
CN1CCN(c2ccc([N+](=O)[O-])c3no[n+]([O-])c23)CC1,–,–,–,-87,–,–
Cc1nc2cc(C(F)(F)F)ccc2n1C1CCN(Cc2nnnn2Cc2ccc3c(c2)OCO3)CC1,–,–,–,–,–,-77
Oc1c(Cl)cccc1Cc1cc(Cl)cc(Cl)c1O,·,–,–,-110,–,–
SMILES,RXFP1 ag,Glioma ERSR ind,PTHR1 agonist,RXFP1 antagonist,KCNH2 WT inh,KCNH2 3.1 inh
COC(=O)C1=C(c2ccc(Cl)c(C(F)(F)F)c2)C[C@@H]2CC[C@H]1N2C(=O)NCCO,–,–,–,·,–,–
CN1CCN(c2ccc(S(C)(=O)=O)cc2[N+](=O)[O-])CC1,–,–,–,–,–,–
CN1C(=O)C(Cc2ccccc2)C(=O)N(C)C1=O,·,–,–,–,–,–
COC(=O)[C@H]1[C@H]2C[C@@H]3c4[nH]c5cc(OC)ccc5c4CCN3C[C@H]2C[C@@H](OC(=O)/C=C/c2cc(OC)c(OC)c(OC)c2)[C@@H]1OC,–,–,–,·,–,-73
CCCN(CCC)C1Cc2cc(OC)c(OC)cc2C1,·,–,–,·,–,–
O=[N+]([O-])/C=C/c1ccc2c(c1)OCO2,·,–,·,·,·,·
O=P(NC(c1ccccc1)c1ccccc1)(Oc1ccccc1)Oc1ccccc1,–,–,–,–,–,-88
Cc1cccc(NC2=NCCCS2)c1,–,–,–,–,–,–
O=C(c1cc(-c2ccc(Cl)cc2)n(-c2ccc(Cl)cc2Cl)n1)N1CCOCC1,–,–,–,–,–,-104
O=[N+]([O-])c1ccc(N(CCO)CCO)c2c1no[n+]2[O-],·,–,–,–,–,-92
O=C(CCCCCn1c(=S)[nH]c2ccccc2c1=O)N1CCC2(CC1)OCCO2,–,–,–,-83,–,–
Fc1ccc2c(c1)nnn2C1CCN(Cc2nnnn2CCc2ccccc2)CC1,–,–,–,–,–,–
O=C(CCc1nnc2ccc(NCc3ccccc3Cl)nn12)N1CCC2(CC1)OCCO2,–,–,–,–,–,–
Cc1ccc(N2C(=O)NC(=O)/C(=C\C=C\c3ccco3)C2=O)cc1,–,–,–,–,–,–
CN1/C(=C\C=C\C2=[N+](C)c3ccc4ccccc4c3C2(C)C)C(C)(C)c2ccccc21,–,·,·,·,·,·
CCOC(=O)C1(CCc2ccccc2)CCN(Cc2csc(C(C)=O)c2)CC1,–,–,–,–,–,–
Cc1cc(C)c(-n2c(O)c(/C=N/N3CCCCC3c3cccnc3)c(=O)[nH]c2=O)c(C)c1 (stereo not given),–,–,–,–,–,·
O=C1NC(=O)N(Cc2ccc(F)cc2)C(=O)/C1=C/c1cccs1,–,–,–,-74,–,–
Cc1nc2ccccc2n1C1CCN(Cc2nnnn2CCc2ccccc2)CC1,–,–,–,–,–,-82
CCCC(C)C(=O)NC1CCSC1=O (stereo not given),–,–,–,–,–,-83
Nc1ccc(C2(c3ccc(N)cc3)c3ccccc3-c3ccccc32)cc1,–,–,–,-80,–,–
Cc1ccc(C(=O)N[C@@H](C)CN2C3=NC[C@H](Cc4ccccc4)N3C[C@H]2Cc2ccc(O)cc2)cc1Br,–,–,–,·,-85,–
COc1ccccc1N1CCN(C(=O)CCCn2c(=S)[nH]c3ccccc3c2=O)CC1,·,–,–,-65,–,–
